Only some compounds are listed: those with a hit (about 4.2% of all), similar ones and a draw of the others.
FBA Mtb inh = Mtb FBA enzyme inhibitors, primary screen, biochemical, fluorescence, strain H37Rv. hit rate 2.3% among 360,000. Fructose-bisphosphate aldolase (Mycobacterium tuberculosis (strain ATCC 25618 / H37Rv)), …. inhibition, % at 1 µM. AID 588726, 2011. purified M. tuberculosis FBA, fluorescence read-out; in the data active = inhibition above about 27%;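 note: 0% = vehicle and 100% = reference inhibitor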
RecA intein inh = Mtb RecA intein splicing inhibitors, primary screen, biochemical, fluorescence, HTS. cell-free RecA intein splicing. inhibition, % (test concentration not listed). hit rate 0.75% among 290,000; in the data active = inhibition above about 30%;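 note: 0% = vehicle wells and 100% = reference inhibitor control wells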
GDH-TPI inh = GDH-TPI coupling enzyme inhibitors, primary screen, artefact control for M. tuberculosis FBA inhibitor project, biochemical, absorbance, full deck | GDH-TPI coupled enzyme counterscreen, NADH absorbance | inhibition, % at 4.8 µM | hit rate 1.2% among 360,000; in the data active = inhibition above about 30%;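 note: 0% = DMSO wells and 100% = wells lacking the enzyme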
BJeLR viability = MLPCN primary cell-based screen for lethality selective to Ras in HRASV12 cells. BJeLR (HRASV12) viability, CellTiter-Glo ATP luminescence, 48 h. inhibition, % (no concentration beside the values). hit rate 0.17% among 300,000. AID 1554, 2009; in the data active = inhibition above about 50%
PrPC surface inh = inhibitors of human cell surface prion protein PrPC, primary screen, cell-based, TR-FRET. TR-FRET read-out. AID 720596, 2013. hit rate 0.43% among 370,000. Major prion protein (Homo sapiens), P04156. inhibition, % at 13.8 µM; in the data active = inhibition above about 24%; note: 0% = median of the test wells and 100% = reference compound wells
The depositor's hits bear a star; i = inactive; / = no result given; + = active, no number.

SMILES	FBA Mtb inh	RecA intein inh	GDH-TPI inh	BJeLR viability	PrPC surface inh
Cc1cc(C(=O)CCl)c(C)n1CCc1ccccc1	/	40.2*	/	4.8	5.9
CN1C(C(=O)Nc2ncccn2)=C(O)c2ccccc2S1(=O)=O	4.9	-0.7	21.4	2.5	7.7
C/C(=N/NC(=O)CSc1nnc(-c2ccccc2)n1-c1ccc(Cl)cc1)c1cccc(O)c1	/	/	/	/	4.6
Cc1csc(NC(=O)c2oc3ccccc3c2C)n1	-1.2	-5.2	16.5	18.5	4.9
O=C1CCC[C@H]2Cc3nc4cc5c(cc4cc3C[C@]23CCCN13)OCO5	/	/	/	/	10.3
O=C1/C(=C/c2ccc(C(=O)O)cc2)CCC/C1=C\c1ccc(C(=O)O)cc1	-3.9	6.1	33.3*	-13.7	-0.5
CCCCN1CCN(C(=O)C2CCN(S(=O)(=O)c3ccc4[nH]c(=O)oc4c3)CC2)CC1	/	/	/	/	-4.8
CCc1ccc(/C=C2\Oc3c(ccc(O)c3CN3CCN(CCO)CC3)C2=O)cc1	-3.2	-5.1	35.4*	1.7	-13.4
O=C(O)c1cccc(Cn2c(Cl)c(/C=N/NC(=O)c3cc4ccccc4cc3O)sc2=O)c1	-0.9	-7.4	58.9*	9.8	-8.4
CCCOc1cccc(-c2nc3ccccc3c(=O)o2)c1	-2.1	43.2*	-5.2	6.4	5.9
CCCC1CCC2(CCC(=O)N2CCSc2ccccc2)CC1 (centres undefined)	/	/	/	/	10.7
Cc1cc(NC(=O)c2ccc(NS(=O)(=O)c3ccc(F)cc3)cc2)no1	/	/	/	/	-1.5
COc1cc(NC(=O)[C@@H](Cc2ccccc2)NC(=O)[C@H]2O[C@@H](n3ccc(=O)[nH]c3=O)[C@H](O)[C@@H]2O)cc(OC)c1OC	/	/	/	/	-4.2
CSc1ccc(-c2cccc3nncn23)cc1	+	/	23.9	/	-23.4
CCNc1nc(NCC)nc(N/N=C/c2ccc(N(C)C)cc2)n1	24.4	/	37.5*	1.5	-4.2
O=C(N/N=C/c1ccc2c(c1)OCO2)c1cccs1	-2.0	-0.8	34.6*	3.7	1.8
COc1ccc2sc(-c3ccc(N(C)C)cc3)c(C#CC(C)(C)O)c2c1	+	/	22.9	/	-0.5
CCN(C(=O)c1cc2c(=O)n3cccc(C)c3nc2s1)C1CCCCC1	3.8	-4.9	3.3	-0.9	2.7
COc1ccc(C(c2c(O)ccc3ccccc23)N2CCOCC2)c(OC)c1 (centres undefined)	1.6	1.7	-8.0	-1.9	61.1*
CC(C)c1ccc(/C=N\NC(=O)c2ccc(Cn3cccn3)o2)cc1	-4.4	1.9	18.4	-16.8	1.8
Cc1ccc(/C=N/NC(=O)CNC(=O)c2ccc(S(=O)(=O)N3CCCC3)cc2)o1	-5.5	3.2	10.5	0.9	-8.7
CCOC(=O)c1[nH]c2ccc(OC)cc2c1NC(=O)CCN1CCC(C)CC1	/	0.0	/	2.0	-8.2
O=C(Nc1ccc2c(c1)nc1n2CCN(Cc2ccccc2)C1)c1cccs1	2.2	5.9	11.9	4.3	-0.4
COc1ccc(F)cc1CN1CCN(C(=O)CCC(=O)Nc2nnc(CC(C)C)s2)CC1	-2.0	-1.5	-1.6	61.5*	-1.5
C=CCNC(=O)CN(C(=O)Cc1ccc(Cl)nc1)c1cccc(Br)c1	/	/	/	/	2.1
SMILES	FBA Mtb inh	RecA intein inh	GDH-TPI inh	BJeLR viability	PrPC surface inh
Cc1c(C(=O)O)cccc1-c1ccc(/C=N/Nc2ccc(Br)cc2)o1	11.1	1.6	21.7	3.8	13.2
Nc1c(S(=O)(=O)c2cccs2)c2nc3ccccc3nc2n1/N=C/c1cccc(O)c1	19.3	-3.2	45.3*	-7.9	-8.0
CCCCC(=O)N1CCN(C(=O)c2ccc3c(c2)nc(C)n3C2CCCC2)CC1	/	/	/	/	2.7
CCCCC(=O)Nc1nc(-c2ccc(S(=O)(=O)N3CCOCC3)cc2)cs1	36.1*	0.9	-1.0	-8.3	0.5
N#Cc1c(C(F)(F)F)cc(=O)n2c1[nH]c1ccccc12	+	i	3.5	-11.6	7.7
O=C1NC2(C=Cc3c(ccc4ccccc34)O2)Oc2ccccc21 (centres undefined)	152.0*	-4.0	7.7	-21.1	/
COc1ccc2ccc(OC)c(/C=N/NC(=O)c3cc4ccccc4o3)c2c1	4.0	/	31.6*	/	13.8
CCCCc1nc2ccccc2c(NC(=O)CN2CCCC2)c1CCC	1.4	-0.2	10.8	-5.0	6.2
CCN(CC)CCCNc1ccc(-c2nnc(-c3ccc(OCC(C)C)cc3)o2)cn1	+	1.6	24.1	15.4	-13.0
O=C1c2ccccc2NC(c2ccccc2Br)N1CCCN1CCOCC1 (centres undefined)	16.1	-4.9	2.2	-3.3	9.4
FC(F)(F)c1cnc(Sc2nnc(-c3cccs3)n2CC2CCCO2)c(Cl)c1 (centres undefined)	-1.9	-0.8	-9.9	-10.5	10.5
O=S(=O)(CCN1CCN(c2ccccn2)CC1)c1ccc(F)cc1	-1.4	-1.3	5.4	-1.0	-0.8
CC(C)C(=O)N1CC[C@H]2[C@H](CCCN2Cc2ccc(F)cc2)C1	/	/	/	/	-12.8
O=C(N/N=C/c1cccs1)c1ccc2c(c1)OCO2	-1.6	0.8	27.1	-16.8	2.3
Cc1c(C)c2c(OCC(=O)N3CCC[C@H]3C(=O)O)cc3c(c2oc1=O)CCC(C)(C)O3	+	2.0	13.2	-5.7	-8.5
O=C(COc1ccc2ccc(=O)oc2c1)Nc1ccc(CCO)cc1	7.4	1.2	17.7	5.0	-5.6
CC(=O)Nc1cc(NC(C)=O)cc(-c2nc3ccccc3[nH]2)c1	7.9	-2.5	-0.9	-1.5	4.3
COc1ccc2sc(-c3ccc(N(C)C)cc3)c(C#CCCO)c2c1	+	/	18.8	/	2.5
O=[N+]([O-])c1cccc2c([As](=O)(O)O)cccc12	1.5	35.3*	20.0	6.9	-4.4
O=C(C1CC1)C1(C(=O)N2CCOCC2)CC(c2ccccn2)=NO1 (centres undefined)	/	/	/	/	2.4
Cc1cc(-c2ccc(C(=O)O)s2)cnc1N	+	-8.1	17.5	-3.5	0.0
O=C(NCCc1ccccc1Cl)[C@@H]1CCCN1C(=O)[C@@H](NS(=O)(=O)c1ccc(F)cc1F)c1ccccc1	/	/	/	/	9.3
O=C(CSc1nnc(-c2cnccn2)n1-c1ccccc1)Nc1ccc2c(c1)OCCO2	/	/	/	/	-2.2
O=C(Nc1ccc(OC(F)(F)F)cc1)Nc1c(-c2ccc(F)cc2)nc2ncccn12	/	/	/	/	8.5
COc1ccc2nc(-c3ccc(CN4CCC(c5nc6ccccc6[nH]5)CC4)cc3)c(-c3ccccc3)nc2c1	/	/	/	/	-18.9
O=C(CSc1ncnc2sc3c(c12)CCCC3)Nc1ccc(Oc2ccccc2)cc1	/	/	/	/	2.4
CCC(=O)N1CCc2cc(Br)c(S(=O)(=O)N3CCCC(C(=O)NC(C)(C)C)C3)cc21 (centres undefined)	/	/	/	/	-3.7

Assay outcomes as filed in PubChem.
